The record followed here is PubChem BioAssay (NCI).

Some test systems named below: NCI-H23 lung; NCI-H226 lung; NCI-H322M lung; HOP-62 NSCLC; NCI-H460 lung; HOP-92 NSCLC; NCI-H522 lung; A549/ATCC NSCLC; 786-0 renal; COLO 205 colon.
Common to all, as to experiment: NCI-60 one-dose screen, 48 h (100 = growth as untreated, 0 = no growth, -100 = all killed)
What all share (settings): 10 µM

The panel holds about 83,000 compounds, 20% with a hit somewhere; the sample as a whole holds those more often.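 Each cell line was grown in a 96-well plate and treated with one concentration of compound for 48 hours. Values below 10 were considered active.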 A number with no mark means an inactive call. Activity calls are given as the source filed them.

`CCOC(=S)Sc1ccc([N+](=O)[O-])cc1[N+](=O)[O-]`: the growth in the experiment with NCI-H23 lung was 97.3%; in the experiment on NCI-H226 lung, 88.8%; in the experiment on NCI-H322M lung, 93.3%; in the experiment with HOP-62 NSCLC it was 94%; in the experiment with NCI-H460 lung, 106%; in the experiment on HOP-92 NSCLC, 48.6%. For the same compound, the growth in the experiment with NCI-H522 lung is -1.29% (active); in the experiment on A549/ATCC NSCLC, 83.2%; in the experiment on 786-0 renal it was 102%; with COLO 205 colon it was -13.1% (active).
Turning to `COc1cc(Cn2c(-c3ccccc3)cc3c2-c2oncc2CC3)cc(OC)c1`, the growth in the experiment on NCI-H23 lung was 23.7%; with NCI-H226 lung, -3.31% (active); in the experiment with NCI-H322M lung it was 8.6% (active); in the experiment on HOP-62 NSCLC it was 60.5%; in the experiment with NCI-H460 lung, -0.835% (active); with HOP-92 NSCLC, 48.8%. The growth in the experiment with NCI-H522 lung is -17.2% (active); with A549/ATCC NSCLC, 23.3%; in the experiment on 786-0 renal, 37.6%; with COLO 205 colon it was -29.6% (active).
As for `O=C(Nc1ccc(Oc2ccc(Nc3nc4ccccc4s3)cc2)cc1)Nc1ccc(Cl)c(Cl)c1`, the growth in the experiment with NCI-H23 lung is 8.31% (active); in the experiment with NCI-H226 lung, 46.5%; in the experiment on NCI-H322M lung, 56.6%; with HOP-62 NSCLC it was 47%; in the experiment with NCI-H460 lung it was 15.8%; with HOP-92 NSCLC, 37.9%. Further, the growth in the experiment on NCI-H522 lung was 7.82% (active); in the experiment on A549/ATCC NSCLC, 32.8%; in the experiment on 786-0 renal, 43.3%; with COLO 205 colon it was 31.1%.
As for `COc1cc(Nc2ccnc(N3CCN(c4ccnc5cc(Cl)ccc45)CC3)n2)cc(OC)c1`, the growth is 9.65% (active) in the experiment with NCI-H23 lung; 9.15% (active) with NCI-H226 lung; 23.2% in the experiment with NCI-H322M lung; 9.41% (active) in the experiment on HOP-62 NSCLC; 6% (active) with NCI-H460 lung; -16.6% (active) in the experiment with HOP-92 NSCLC. Besides, the growth in the experiment with NCI-H522 lung was -23.2% (active); with A549/ATCC NSCLC, 7.47% (active); with 786-0 renal it was -17.9% (active); in the experiment on COLO 205 colon, -10.7% (active).
Regarding `NC1CCC(Nc2nc(NCc3ccc(-c4cccs4)nc3)c3ncn(C4CCCC4)c3n2)CC1` (stereo not given), the growth was -33.8% (active) in the experiment on NCI-H23 lung; -9.23% (active) in the experiment with NCI-H226 lung; 19% with NCI-H322M lung; -2.05% (active) with HOP-62 NSCLC; 3.28% (active) with NCI-H460 lung; -13% (active) in the experiment with HOP-92 NSCLC. Further, the growth in the experiment with NCI-H522 lung is -52.6% (active); in the experiment with A549/ATCC NSCLC it was 4.31% (active); in the experiment with 786-0 renal it was 0.15% (active); with COLO 205 colon, -51.4% (active).
With `C/C(=N\NC(=S)N1CCCC1)c1ccccn1`, the growth in the experiment on NCI-H23 lung was 17%; with NCI-H226 lung it was -7.28% (active); in the experiment on NCI-H322M lung it was 6.18% (active); with HOP-62 NSCLC it was 10% (active); with NCI-H460 lung it was 1.6% (active); in the experiment on HOP-92 NSCLC, 48.5%. In addition, the growth with NCI-H522 lung was 5.12% (active); in the experiment with A549/ATCC NSCLC, 0.905% (active); in the experiment with 786-0 renal it was 20%; in the experiment on COLO 205 colon, 5.14% (active).
As to `COc1ccc(C(=O)/C=C/c2cc(-c3ccc(OC)c(OC)c3)n[nH]2)cc1OC`, the growth was 8.17% (active) with NCI-H23 lung; 58% in the experiment on NCI-H226 lung; -13.5% (active) in the experiment with NCI-H322M lung; -33.5% (active) in the experiment on HOP-62 NSCLC; -42.2% (active) with NCI-H460 lung; -59.3% (active) with HOP-92 NSCLC. In addition, the growth is -89.4% (active) with NCI-H522 lung, -12.8% (active) with A549/ATCC NSCLC, -64.2% (active) in the experiment on 786-0 renal and -60.7% (active) in the experiment on COLO 205 colon.
`COc1cc(C(=O)n2nc(N)c3c(C)cc(C)nc32)cc(OC)c1OC`: the growth is 88.8% in the experiment with NCI-H23 lung; 92.1% in the experiment on NCI-H226 lung; 88.6% with NCI-H322M lung; 79.3% with HOP-62 NSCLC; 89.9% with NCI-H460 lung; 93.5% in the experiment on HOP-92 NSCLC. In addition, the growth with NCI-H522 lung is 41%; with A549/ATCC NSCLC it was 55.7%; in the experiment with 786-0 renal, 90.4%; with COLO 205 colon it was 67.6%.
